Most compounds without a hit are left out; they make up all but 7.5% or so of the library.
ELG1 DNA repair = blocks ELG1-dependent DNA repair in HEK293T cells; AID 504467; 330,000 tested, 2.3% active; Potency, µM (top dose mostly 46.1 µM), hits mostly inhibitors; HEK293T ELG1-luciferase reporter, luminescence, 16 h; DNA damage induced by 5-fluorouridine; note: nearly all actives have a fitted effect of over 55% in size
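5-Fluorouridine DNA damage + compound/DMSO, 2,000 cells/well, 16 h, 37 °C/5% CO2. ONE-Glo, 30 min RT, luminescence. Readout = decrease in reporter signal.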
Gal4-VP16 FLuc = Gal4-VP16 reporter inhibition counter-screen | 310,000 tested, 3.5% active | Drosophila S2 Gal4-VP16 UAS-luciferase, luminescence, 20 h | Potency, µM (titrated, usually from 53.6 µM), hits mostly inhibitors | AID 2546;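 note: Gal4-VP16 expression switched on by copper sulfate through the metallothionein promoter; nearly all actives have a fitted effect of over 50% in size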
B2AR arrestin = recruits beta-arrestin to the human beta2-adrenergic receptor; P07550; beta-arrestin recruitment to beta2AR, cell-based reporter; Potency, µM (doses to about 46.1 µM), usual class: activators; AID 492947; 330,000 tested, 0.02% active; note: nearly all actives have a fitted effect of over 65% in size
RORg inh = inhibitors of mouse ROR gamma transcriptional activity; P51450; Drosophila S2 Gal4-RORgamma UAS-luciferase reporter, 20 h; Potency, µM (highest dose often 53.6 µM), most hits filed as inhibitors; 310,000 tested, 5.4% active; note: nearly all actives have a fitted effect of over 60% in size
Target sequence (P51450 whole entry, looked up, the tested form may be a part): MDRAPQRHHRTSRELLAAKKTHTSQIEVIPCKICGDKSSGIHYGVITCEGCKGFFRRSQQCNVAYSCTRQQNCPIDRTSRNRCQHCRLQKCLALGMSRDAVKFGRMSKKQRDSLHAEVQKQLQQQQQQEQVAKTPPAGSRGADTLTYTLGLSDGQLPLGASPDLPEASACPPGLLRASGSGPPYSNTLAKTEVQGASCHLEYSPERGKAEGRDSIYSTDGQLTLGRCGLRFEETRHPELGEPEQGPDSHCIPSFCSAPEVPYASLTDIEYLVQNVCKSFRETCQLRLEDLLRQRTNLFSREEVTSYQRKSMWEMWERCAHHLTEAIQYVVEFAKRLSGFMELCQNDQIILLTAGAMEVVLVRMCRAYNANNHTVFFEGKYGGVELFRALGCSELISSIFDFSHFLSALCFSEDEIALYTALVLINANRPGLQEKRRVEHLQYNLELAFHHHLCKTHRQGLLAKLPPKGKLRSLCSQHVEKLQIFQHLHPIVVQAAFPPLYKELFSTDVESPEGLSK
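Read-out: Photinus luciferase luminescence; inhibitors lower reporter signal. Insect Schneider cells with Gal4-ROR gamma fusion under metallothionein promoter, UAS reporter; 700 uM final copper sulfate induction, 20 hr, ambient temperature.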
TSHR antagonist = human thyrotropin receptor antagonism; P16473; TSHR-expressing cells, TSH-stimulated cAMP HTRF, 2 h; stronger effect = lower value; activity change, negative = inhibition, % at 11.5 µM; 330,000 tested, 0.2% active;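 active = activity change below a set negative limit, meaning inhibition stronger than a set level, cut at about -70% in these data; inconclusive = activity change between two set negative limits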
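Antagonism was scored as loss of TSH-driven cAMP in TSHR cells, stimulated with 4nM TSH (EC80) for 2 hours at 37 deg C and detected by homogeneous HTRF competition immunoassay.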
Large screens that a line does not name were inactive; ! = a repeat was not active. Unless noted, calls come from the whole dose curve; as a rule, active = well fitted curve in the direction sought with a large enough effect; inconclusive = small, poorly fitted or top-dose-only effect, or another doubt; inactive = no such curve, though single readings can be large; an effect the other way counts as inactive or inconclusive.

O=C(CCCn1c(=S)[nH]c2cc3c(cc2c1=O)OCO3)N1CCN(c2ccccn2)CC1	ELG1 DNA repair 15µM, Gal4-VP16 FLuc inconclusive, RORg inh 13µM
COc1ccc(C(=O)NC2CC2)cc1OC1CCN(C(C)CSC)CC1 (stereo not given)	none
CC1Sc2ccc(S(=O)(=O)CCC(=O)NCc3cccs3)cc2NC1=O (stereo not given)	none
CC(C)C(=O)OC/C(O)=C(\C#N)c1nc2ccccc2[nH]1	Gal4-VP16 FLuc 10µM, RORg inh 6.31µM
COc1ccccc1OCc1n[nH]c(=S)n1Cc1ccccc1	none
CCOC(=O)c1cnn(-c2nc3sc4c(c3c(=O)[nH]2)CCCC4)c1N	Gal4-VP16 FLuc 0.794µM, RORg inh 0.562µM
COc1ccccc1C1OC2=C(Nc3ccc([N+](=O)[O-])cc3N2)C1=O (stereo not given)	ELG1 DNA repair 23.1µM
CN(C)c1ccc(/C=C/c2ccc3ccccc3n2)cc1	ELG1 DNA repair inconclusive, Gal4-VP16 FLuc 2.8µM, RORg inh 4µM
COc1ccccc1N(C)S(=O)(=O)c1ccc(C(=O)N(C)Cc2ccc(OC(F)F)cc2)cc1	ELG1 DNA repair 16µM (no result: Gal4-VP16 FLuc, RORg inh)
CC(C)(NC(=O)c1ccccc1)c1nc2ccccc2s1	none (no result: Gal4-VP16 FLuc, RORg inh)
Cc1cc(C)n2ncc(/C(N)=N/OC(=O)Nc3ccc(Cl)cc3)c2n1	none
CCCn1c(N)c(C(=O)NS(=O)(=O)c2ccc(C)cc2)c(=O)n(C)c1=O	ELG1 DNA repair 10µM, Gal4-VP16 FLuc inconclusive, RORg inh inconclusive
Cn1cc(/C=C(\C#N)C(=O)Nc2ncc(Cc3cccc(Cl)c3)s2)c2ccccc21	Gal4-VP16 FLuc 1.4µM, RORg inh 3.2µM
O=C(Oc1c(CN2CCOCC2)cc(Cl)c2cccnc12)c1ccccc1F	ELG1 DNA repair 10µM, Gal4-VP16 FLuc 2.2µM, B2AR arrestin 5.6µM, RORg inh 1.1µM
Cc1ccc(C(=O)CCS(=O)(=O)c2ccc(Cl)cc2)cc1	Gal4-VP16 FLuc inconclusive, RORg inh 15.8µM
Fc1ccc(Nc2nc(N3CCOCC3)c3ccccc3n2)cc1	ELG1 DNA repair inconclusive
CCOc1ccc(OCc2cccc(C(=O)N3CCCC3)c2)cc1	ELG1 DNA repair inconclusive, RORg inh inconclusive
CCc1ccc(OC(=O)/C=C/c2ccco2)cc1	ELG1 DNA repair inconclusive
C=C(C)Cn1c(-c2ccc(OC)cc2)nc2ccccc21	none
O=C(Nc1ccc2ccccc2n1)c1ccc(Cl)cc1	ELG1 DNA repair inconclusive
N#CCCn1c(=O)c(-c2ccc(F)cc2)nc2cnc(OCc3ccccc3)nc21	none (no result: ELG1 DNA repair, B2AR arrestin, TSHR antagonist)
Cc1nn(Cc2ccccc2Cl)c(C)c1NC(=O)c1ccn(C)n1	none
COc1cccc([C@@H]2Oc3ccc(Br)cc3C[C@H]2OC(=O)N[C@H](C)C2CCCCC2)c1	none (no result: ELG1 DNA repair, B2AR arrestin, TSHR antagonist)
Fc1ccccc1-c1ccc(/C=N/Nc2nc3ccccc3[nH]2)o1	ELG1 DNA repair inconclusive, Gal4-VP16 FLuc 3.5µM, RORg inh 3.2µM
COc1ccc(-c2nc(-c3ccccc3)c(-c3cc([N+](=O)[O-])ccc3C)[nH]2)cc1OC	ELG1 DNA repair 10µM
O=C(NCCCC(NC(=O)OCc1ccccc1)C(=O)O)OCc1ccccc1 (stereo not given)	none
S=c1[nH]nc(-c2ccc(Br)cc2)n1-c1ccc(Br)cc1	Gal4-VP16 FLuc inconclusive, RORg inh 11µM
CCn1c(CCCOc2ccc(Cl)cc2Cl)nnc1SCC(=O)Nc1cccc(F)c1	none
COc1ccc(NC(=O)c2cc(C)nc3ccccc23)cc1S(=O)(=O)N1CCOCC1	none (no result: Gal4-VP16 FLuc, RORg inh)
O=C(NCc1ccc(F)cc1)C(Cc1ccccc1)n1cccc1 (stereo not given)	none
COc1ccc(CNC(=O)Cn2nc(-c3ccc4c(c3)OCCO4)ccc2=O)cc1	ELG1 DNA repair inconclusive
CCCCCCCCCCCCC(C(=O)O)C(C)C(=O)O (stereo not given)	none (no result: ELG1 DNA repair, B2AR arrestin, TSHR antagonist)
COc1cc(OC)c(N(C)S(=O)(=O)c2cccc(C(=O)Nc3nc(C)cs3)c2)cc1Cl	ELG1 DNA repair 18µM (no result: Gal4-VP16 FLuc, RORg inh)
CCCCCC(=O)NC(=S)Nc1ccc(Br)cc1C	Gal4-VP16 FLuc inconclusive, RORg inh 10µM
O=C(Nc1ccncc1)c1cncc(Br)c1	ELG1 DNA repair inconclusive
Nc1ccc(C(=O)N/N=C/c2c[nH]c3ccccc23)cc1	none
Cc1ccccc1OCC(=O)Nc1cccc(C(=O)O)c1	ELG1 DNA repair inconclusive, Gal4-VP16 FLuc 6.3µM, RORg inh 2.5µM
Cc1cccc(C2c3[nH]c4ccccc4c3CCN2C(=O)Cc2nc(-c3ccccc3)n[nH]2)n1 (stereo not given)	ELG1 DNA repair 18µM
CCCn1nnnc1NC(=O)c1ccc(C)cc1Cl	Gal4-VP16 FLuc 6.31µM, RORg inh 3.55µM
Cn1c(=O)c(-c2ccc(Cl)cc2)nc2cnc(Oc3ccccc3)nc21	none (no result: ELG1 DNA repair, B2AR arrestin, TSHR antagonist)
Cc1cc(Cl)n2c(nc3ccccc32)c1C#N	ELG1 DNA repair 20.6µM, Gal4-VP16 FLuc inconclusive, RORg inh 3.16µM
Cc1cc(C)n(-c2nc3sc4c(c3c(=O)[nH]2)CCCC4)n1	Gal4-VP16 FLuc 1.41µM, RORg inh 0.708µM
Cc1ccc(C(C)C)c(OC/C(O)=C(\C#N)c2nc3ccccc3[nH]2)c1	ELG1 DNA repair 16.4µM, Gal4-VP16 FLuc inconclusive, RORg inh 2.24µM
CCNc1nc2c(c(=O)n(Cc3ccccc3)c(=O)n2C)n1Cc1ccccc1	ELG1 DNA repair 13µM
CN1CCC(NC(=O)c2cc(-c3cccc(Br)c3)nc3ccccc23)CC1	RORg inh inconclusive
COc1cc2c(cc1OC)C1O[C@](CCCCN3C(=O)c4ccccc4C3=O)(C2)Oc2cc(C)n(Cc3ccccc3)c(=O)c21	Gal4-VP16 FLuc inconclusive (no result: ELG1 DNA repair, TSHR antagonist)
COC(=O)c1ccc(C(NC(=O)OCc2ccccc2)/C(=C/[C@@H](C)C(=O)NCCc2c[nH]c3ccccc23)c2cccnc2)cc1 (stereo not given in full)	none (no result: ELG1 DNA repair, B2AR arrestin, TSHR antagonist)
Cc1ccc(/C=C/c2nc3ccccc3s2)s1	ELG1 DNA repair inconclusive, Gal4-VP16 FLuc 10µM, RORg inh inconclusive
O=C(O)c1cc(O)c2c(c1)C(=O)c1cc(O)cc(O)c1C2=O	Gal4-VP16 FLuc inconclusive, RORg inh 6.3µM!
CCOc1ccccc1NC(=S)N1CCN(c2nc(-c3ccc(F)cc3)cs2)CC1	ELG1 DNA repair inconclusive, Gal4-VP16 FLuc inconclusive, RORg inh 11µM
Cn1cc(/C=N/NC(=O)c2ccccc2O)c2ccccc21	ELG1 DNA repair inconclusive, Gal4-VP16 FLuc 0.891µM, RORg inh 0.562µM
COc1ccc(C(=O)/C=C/C(=O)N(CC(=O)NC2CCCCC2)Cc2ccc(F)cc2)c(O)c1	ELG1 DNA repair inconclusive, Gal4-VP16 FLuc 7.1µM
O=C(O)C(Cc1ccc2c(c1)oc1ccccc12)NCP(=O)(O)O (stereo not given)	none (no result: ELG1 DNA repair, B2AR arrestin, TSHR antagonist)
CC(=O)NN1C(=O)c2ccc3c4c(ccc(c24)C1=O)C(=O)N(NC(C)=O)C3=O	ELG1 DNA repair inconclusive, Gal4-VP16 FLuc 11µM, RORg inh 11µM
Cc1cc(C)n(-c2nnc(C)n2N)n1	none

Assay outcomes from PubChem BioAssay.
